In PubChem BioAssay AID624330 (Southern Research Specialized Biocontainment Screening …, 2012):
Out of some 340,000 compounds screened, about 2,100 (0.62%) were called active. These entries were drawn from the full list. Results with a measured potency or affinity are listed apart. Values without a mark were called inactive.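 How the source made its calls: active means first-screen hits whose inhibition reached a set limit at any dose in the follow-up dose series; inconclusive means inhibition above the set first-screen limit but never retested; inactive means the rest.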

biological target: Rac GTPase-activating protein 1 (Homo sapiens) (UniProt Q9H0H5); assay: MgcRacGAP GTPase-activating activity inhibitors, confirmation, biochemical, ADP Hunter fluorescence, primary and confirmatory (AID 624330); details: MgcRacGAP-stimulated Rac1 GTP hydrolysis, at 30 µM, stronger effect = higher value, GST-tagged Rac1 F28L mutant substrate;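 further: fluorescence reports GDP produced by GAP-driven GTP hydrolysis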
Sequence (Q9H0H5 whole entry, looked up): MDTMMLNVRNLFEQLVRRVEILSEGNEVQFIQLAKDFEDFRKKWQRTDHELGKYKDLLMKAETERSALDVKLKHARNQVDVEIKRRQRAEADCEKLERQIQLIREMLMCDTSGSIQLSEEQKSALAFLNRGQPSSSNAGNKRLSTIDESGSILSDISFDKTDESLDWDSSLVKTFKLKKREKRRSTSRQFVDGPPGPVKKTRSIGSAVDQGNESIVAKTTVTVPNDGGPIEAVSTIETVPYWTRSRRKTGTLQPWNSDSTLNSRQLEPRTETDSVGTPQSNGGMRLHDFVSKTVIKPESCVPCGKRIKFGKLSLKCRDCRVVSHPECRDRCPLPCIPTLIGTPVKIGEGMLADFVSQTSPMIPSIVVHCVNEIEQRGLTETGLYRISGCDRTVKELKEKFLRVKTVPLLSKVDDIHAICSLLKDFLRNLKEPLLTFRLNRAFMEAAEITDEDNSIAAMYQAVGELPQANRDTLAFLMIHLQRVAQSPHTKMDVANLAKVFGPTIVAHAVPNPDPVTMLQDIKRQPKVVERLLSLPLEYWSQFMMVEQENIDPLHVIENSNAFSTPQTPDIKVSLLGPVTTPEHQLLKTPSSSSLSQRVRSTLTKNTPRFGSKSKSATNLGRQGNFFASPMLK

| Compound | inhibition [%] |
| --- | --- |
| Cc1[nH]c(=O)[nH]c(=O)c1S(=O)(=O)N1CCCC(C(=O)NCc2ccco2)C1 (configuration not stated) | 4.98 |
| COc1ccc(C=NNc2nc3ccccc3s2)cc1 | 2.73 |
| Brc1csc(/C=N/Nc2nc3ccccc3s2)c1 | 8.54 |
| COc1cc(OC)cc(C(=O)Oc2ccc(/C=N/Nc3nc4ccccc4s3)cc2OC)c1 | 12.4 |
| COc1cc(/C=N/Nc2nc3ccccc3s2)cc([N+](=O)[O-])c1O | 8.67 |
| COc1cc(/C=N/Nc2nc3ccccc3s2)ccc1OC(=O)c1ccccc1F | 4.55 |
| Oc1ccccc1C=NNc1nc2ccccc2s1 | 4.1 |
| COc1ccc(OC)c(C(=O)COC(=O)c2ccc(C)o2)c1 | 13 |
| Cc1ccc2c(c1)C1CC(C)(O2)N(c2cccc(C(=O)NC3CCN(Cc4ccccc4)CC3)c2)C(=O)N1 (configuration not stated) | 3.74 |
| O=C(CSc1ncnc2sc3c(c12)CCCC3)NC1CCS(=O)(=O)C1 (configuration not stated) | 12.7 |
| CCN(CC(=O)Nc1ccc(S(=O)(=O)N2CCCC2)cc1)Cc1ccccc1 | 1.79 |
| Cc1ccc(C)c(-n2cc(CNCCc3cnccn3)c(-c3ccccc3)n2)c1 | 12.1 |
| Cc1cc(OC(C)C(=O)NCc2ccccn2)c2c(C)cc(=O)oc2c1 (configuration not stated) | 0.55 |
| CC(=O)Nc1cccc2ccc(O)cc12 | -6.95 |
| CC(=O)Nc1ccc2ccc3cccc4ccc1c2c34 | 6.5 |
| Fc1ccc(-c2ncc3ccccn23)cc1 | -4.81 |
| c1ccc(-c2ncc3ccccn23)cc1 | 12 |
| COc1cc(OC)cc(-c2ncc3ccccn23)c1 | 29.5 |
| Brc1ccc(-c2ncc3ccccn23)cc1 | 14.6 |
| COc1ccc(-c2ncc3ccccn23)cc1 | 14.9 |
| Clc1ccc(-c2ncc3ccccn23)cc1 | 6.65 |

| Compound | inhibition [%] |
| --- | --- |
| CCN(CC)C(=O)[C@H]1CC(CC(=O)NC(C)(C)C)C(=O)N2CCc3c([nH]c4ccccc34)[C@]12C (some centres not stated) | 6.38 |
| O=C(Nc1ccon1)Nc1ccc(Cl)cc1Cl | 2.26 |
| Cc1ccc(-c2nc3ncccc3o2)cc1NC(=O)CC(C)C | 4.77 |
| CC(NC(=O)NC1CCCCC1)C(c1cccs1)N1CCN(C)CC1 (configuration not stated) | 1.37 |
| COc1ccc(CNC(=O)Cn2cc([N+](=O)[O-])nc2C)cc1 | 2.29 |
| O=C(O)CCC(=O)N1CCN(c2ncccn2)CC1 | 1.98 |
| O=C(CN1C(=O)C2CCCCC2C1=O)N1CCN(c2ncccn2)CC1 (configuration not stated) | 5.06 |
| COc1ccc2c(C)cc(=O)sc2c1 | 5.61 |
| O=C(Nc1cccc(NC(=O)c2ccccc2)n1)c1ccccc1 | 8.99 |
| CC1CCN(CC(=O)Nc2ccc(S(=O)(=O)N3CCC(C)CC3)cc2)CC1 | 23 |
| O=C(CN1CCCCC1)Nc1ccc(S(=O)(=O)NC2CCCCC2)cc1 | 5.84 |
| CCN1CCN(CC(=O)Nc2cc(C)on2)CC1 | 29.4 |
| Cc1cc(NC(=O)CN2CCCC(C)C2)no1 (configuration not stated) | 20.7 |
| Cc1cc(NC(=O)CN2CCCCCCC2)no1 | 18 |
| Cc1cc(NC(=O)CN2CCCCC2)no1 | 22.2 |
| COc1ccc(S(=O)(=O)N2CCOCC2)cc1C(=O)N(C)CCOc1ccc(Cl)cc1 | 6.35 |
| O=C1C2C3C=CC(O3)C2C(=O)N1Cc1ccncc1 (configuration not stated) | 1.25 |
| CN(CC1COc2ccccc2O1)C(=O)c1ccc(Cl)c(S(=O)(=O)N2CCCCCC2)c1 (configuration not stated) | 7.88 |
| COc1ccc(-c2csc(Nc3ccc(S(=O)(=O)Nc4cc(C)on4)cc3)n2)cc1 | 11.9 |
| Cc1cc(NS(=O)(=O)c2ccc(Nc3nc(-c4ccc(C)c(C)c4)cs3)cc2)no1 | 12.2 |
| COc1ccc(-c2csc(Nc3ccc(S(N)(=O)=O)cc3)n2)cc1 | 15.2 |

| Compound | inhibition [%] |
| --- | --- |
| CC(=O)Nc1ccc(Nc2nc(-c3cc4ccccc4oc3=O)cs2)cc1 | 4.39 |
| CC(=O)Nc1ccc(-c2csc(Nc3ccc(S(N)(=O)=O)cc3)n2)cc1 | -2.9 |
| Oc1ccc(-c2csc(Nc3ccc4c(c3)OCO4)n2)c(O)c1 | 10.8 |
| NS(=O)(=O)c1ccc(Nc2nc(-c3ccc4ccccc4c3)cs2)cc1 | -0.69 |
| Nc1ccc(Nc2nc(-c3cc4ccccc4oc3=O)cs2)cc1 | 47.4 |
| Cc1cc(=O)[nH]c(N/N=C/c2c(C)nn(-c3ccccc3)c2Cl)n1 | 0.59 |
| CN=c1scc(-c2ccc(Cl)cc2)n1C | 3.57 |
| CC(C(=O)OCC(=O)N1CCCCC1)N1C(=O)c2ccccc2C1=O (configuration not stated) | 2.6 |
| CC1CCN(S(=O)(=O)c2cn(CC(=O)N3CCN(C)CC3)c(=O)c3ccccc23)CC1 | -14 |
| O=C(CSc1ccc(-c2cccc([N+](=O)[O-])c2)nn1)N1CCCCC1 | 9.68 |
| CC(C)(C)S(=O)(=O)N1C[C@H]2CC/C=C\C/C(c3ccccc3)=C\2[C@@H]1CCO | 2.11 |
| CC(C)c1ccc(NC(=O)COC(=O)C2CCCCC2)cc1 | 1.49 |
| O=C(NC1CCN(C(=O)N2c3ccccc3Sc3ccccc32)CC1)c1ccco1 | 1.56 |
| O=C(NC1CCN(C(=O)N2c3ccccc3Sc3ccccc32)CC1)c1ccccc1Cl | 23.6 |
| CC1C(=O)C(C)C(c2cc(Cl)ccc2O)NC1c1cc(Cl)ccc1O (configuration not stated) | 6.05 |
| CCC[C@H]1CN(c2ccccc2)C(=O)[C@@H]1CC(=O)Nc1ccc(Br)cc1 | 13.1 |
| COc1ccccc1-n1c(=O)c2c3c(sc2n2c(SC(C)C)nnc12)CCC3 | 14.9 |
| COc1ccccc1-n1c(=O)c2c3c(sc2n2c(SC)nnc12)CCC3 | 11.3 |
| COC(=O)CSc1nnc2n(-c3ccc(OC)cc3)c(=O)c3c4c(sc3n12)CCCCC4 | 7.39 |
| CCSc1nnc2n(-c3ccc(OC)cc3)c(=O)c3c4c(sc3n12)CCCC4 | -3.51 |
